Compounds with a hit are over-represented: about 5.7% of the library has one in this group of screens.
GLP1R cytotox = qHTS of GLP-1 Receptor Inverse Agonists: Cytotox Screen; AID 624418, 2012; Potency, µM (titrated, usually from 38.3 µM), inactives show top-dose activity change, negative = inhibition, actives largely listed as inhibitors; hit rate 0.13% among 410,000; HEK293 cAMP-luciferase reporter cells, luminescence, 24 h;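 also: loss of luciferase light is scored as toxicity; potency is read from the fitted curve at half-maximal effect; % is scaled to controls: 0 for no effect and ±100 for the full control effect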
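To flag toxic compounds, the library was rerun on cells for 24 hr at 37 deg C and 5% CO2. Viability-linked luminescence was captured 12 min after adding luciferase detection reagent.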
GLP1R ag = qHTS of GLP-1 Receptor Agonists; Glucagon-like peptide 1 receptor (Homo sapiens), P43220; HEK293 GLP-1R CRE-luciferase, luminescence, 4-6 h; cells express a hypersensitive GLP-1R form; AID 624172, 2012; Potency, µM (doses to about 45.6 µM), without a hit: top-dose activation, hits mostly activators; hit rate 0.007% among 380,000; also: potency is read from the fitted curve at half-maximal effect; % of control where 0% means no effect
Target sequence (P43220 whole entry, looked up): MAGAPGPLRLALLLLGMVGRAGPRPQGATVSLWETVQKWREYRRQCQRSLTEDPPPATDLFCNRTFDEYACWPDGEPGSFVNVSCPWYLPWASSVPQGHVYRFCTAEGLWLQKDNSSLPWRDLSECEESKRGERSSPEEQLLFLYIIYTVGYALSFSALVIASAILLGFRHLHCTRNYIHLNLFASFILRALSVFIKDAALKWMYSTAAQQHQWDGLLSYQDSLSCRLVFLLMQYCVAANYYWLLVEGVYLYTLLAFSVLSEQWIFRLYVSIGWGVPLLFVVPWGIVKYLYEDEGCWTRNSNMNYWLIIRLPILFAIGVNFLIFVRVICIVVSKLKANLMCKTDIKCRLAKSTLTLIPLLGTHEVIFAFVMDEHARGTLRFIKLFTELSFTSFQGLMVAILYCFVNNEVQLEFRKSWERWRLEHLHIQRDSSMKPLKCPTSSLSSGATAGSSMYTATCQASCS
GLP1R inv ag = qHTS of GLP-1 Receptor Inverse Agonists (Inhibition Mode); HEK293 GLP-1R CRE-luciferase, luminescence, 24 h; GLP-1R form is constitutively active; Potency, µM (top dose mostly 38.3 µM), inactives show top-dose activity change, negative = inhibition, actives largely listed as inhibitors; hit rate 1.6% among 410,000; also: potency is read from the fitted curve at half-maximal effect; % is scaled to controls: 0 for no effect and ±100 for the full control effect; nearly all actives have a fitted effect of over 55% in size
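Seeding at 200 cells/uL, 12 h culture, 24 hr compound treatment, then luciferase reagent and a luminescence read; cells are HEK293 stably expressing a constitutively active GLP-1R plus cAMP-responsive luciferase.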
DRD3 agonist = qHTS of D3 Dopamine Receptor Agonist: qHTS. D3R DiscoveRx beta-arrestin cells, luminescence, 90 min. max activation, %. hit rate 0.58% among 410,000. AID 652048, 2013; in the data active = max activation above about 30%; also: 0% is about no effect
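Agonist-mode cell screen: cells plated at 1500/well and incubated overnight at 37 °C, then exposed to library compounds for 90 min at 37 °C. Detection reagent was added for 30–60 min at room temperature, and luminescence was read.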
ClpP mod = qHTS Assay for Activators of ClpP. hit rate 1.9% among 340,000. ATP-dependent Clp protease proteolytic subunit (Bacillus subtilis (strain 168)), P80244. Potency, µM (series often up to 57.5 µM), without a hit: at the top dose activity change, negative = active. purified B. subtilis ClpP, FRET peptide cleavage, 20 min; active = well fitted falling curve with a large enough effect; inconclusive = small, poorly fitted or top-dose-only effect; inactive = no such curve, though single readings can be large or run the other way; also: potency is read from the fitted curve at half-maximal effect; the source files actives as falling curves though it sought activators and does not explain the sign; nearly all actives have a fitted effect of over 65% in size
Target sequence (P80244 whole entry, looked up): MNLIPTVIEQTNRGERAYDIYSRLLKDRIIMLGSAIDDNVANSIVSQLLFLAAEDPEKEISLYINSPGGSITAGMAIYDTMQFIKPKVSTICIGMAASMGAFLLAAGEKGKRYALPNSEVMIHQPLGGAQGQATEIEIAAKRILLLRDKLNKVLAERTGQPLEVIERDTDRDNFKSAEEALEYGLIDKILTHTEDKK
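FRET quenching reversal measured ClpP activation: 10 microg/mL B. subtilis ClpP at pH 8 with the FRET-FV decapeptide, read at 430 nm after 320 nm excitation. The 20-min minus 0-min signal was scaled between DMSO/no-enzyme wells and ADEP (5.8 microM final).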
DRD3 antagonist = qHTS of D3 Dopamine Receptor Antagonist: qHTS; D(3) dopamine receptor (Homo sapiens), P35462; D3R cells, DiscoveRx beta-arrestin luminescence, antagonist mode; stronger effect = lower value; max response, negative = inhibition, %; hit rate 2.5% among 360,000; AID 652054, 2013; in the data active = max response below about -50%; inconclusive = no clear call, values can overlap the other calls; also: % is scaled to controls: 0 for no effect and ±100 for the full control effect
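Cells expressing the human receptor were seeded at 1500 cells/well, incubated overnight at 37 degrees C in 5% CO2, then exposed to library compounds with dopamine controls for 90 minutes at 37 degrees C before luminescent detection.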
* hit, by the source's call; ! = not confirmed by another sample. Unless noted, calls follow the shape of the dose curve; as a rule, active = well fitted curve in the direction sought with a large enough effect; inconclusive = small, poorly fitted or top-dose-only effect, or another doubt; inactive = no such curve, though single readings can be large; an effect the other way counts as inactive or inconclusive.

COc1ccccc1N1CCN(c2ncnc3c2cnn3C)CC1 was read as GLP1R cytotox -14%, GLP1R inv ag 2%, DRD3 agonist 1 and ClpP mod 1%.
COc1cccc(NC(=O)Nc2cccc(C(=O)O)c2)c1 was read as GLP1R cytotox 5%, GLP1R ag -3%, GLP1R inv ag 2µM*, DRD3 agonist 5 and DRD3 antagonist 0.
Cc1ccnc(Nc2nc3ccccc3o2)n1 was read as GLP1R cytotox inconclusive, GLP1R ag -6%, GLP1R inv ag 2.5µM*, DRD3 agonist 1, ClpP mod 1% and DRD3 antagonist 4.
For CCCn1c2ccccc2c2cc(C(=O)O)ccc21 the results were GLP1R cytotox -10%, GLP1R ag -3%, GLP1R inv ag inconclusive, DRD3 agonist 3, ClpP mod -20% and DRD3 antagonist -4.
Screening COc1ccc2c(c1)CCc1c(C(=O)NCCc3ccc(OC)c(OC)c3)noc1-2 returned GLP1R cytotox -17%, GLP1R ag 7%, GLP1R inv ag 16%, DRD3 agonist 20, ClpP mod -3% and DRD3 antagonist -13.
Screening Cc1cccc(-c2noc(-c3cccnc3NCc3ccc(Cl)cc3)n2)c1 returned GLP1R cytotox 1%, GLP1R inv ag 24%, DRD3 agonist 9 and ClpP mod -19%.
Screening Cc1ccc(Sc2ncccc2COC(=O)Nc2c(C)cccc2C)cc1 returned GLP1R cytotox 9%, GLP1R ag -1%, GLP1R inv ag 7.9µM*, DRD3 agonist 6, ClpP mod -5% and DRD3 antagonist inconclusive.
COc1ccc2nc(NC(=O)CSc3nnc(C)n3N)sc2c1 was read as GLP1R cytotox 4%, GLP1R ag -3%, GLP1R inv ag -25%, DRD3 agonist -9, ClpP mod 3% and DRD3 antagonist -6.
Cc1ccc2c(ccc[n+]2CC(=O)c2ccccc2)c1 was read as GLP1R cytotox -5%, GLP1R ag 1%, GLP1R inv ag -26%, DRD3 agonist 5, ClpP mod 18µM* and DRD3 antagonist -2.
Screening Cc1ccc(NC(=O)CN(C)C(=O)c2ccccc2Cc2ccccc2)cc1 returned GLP1R cytotox -9%, GLP1R ag 7%, GLP1R inv ag 10µM*, DRD3 agonist -10 and DRD3 antagonist 2.
Screening NC1=NC[C@H](Cc2ccc(O)cc2)N1CCc1cccc(F)c1 returned GLP1R cytotox 2%, GLP1R ag -4%, GLP1R inv ag 7%, DRD3 agonist -15, ClpP mod -2% and DRD3 antagonist -6.
For CCOc1ccc(C(=O)CCN2CCCCC2)cc1 the results were GLP1R cytotox -7%, GLP1R ag 0%, GLP1R inv ag 0%, DRD3 agonist -8, ClpP mod 1% and DRD3 antagonist 0.
CCN(c1ccccc1)S(=O)(=O)c1ccc(C(=O)Nc2nnc(COC)o2)cc1 was read as GLP1R cytotox -24%, GLP1R ag -3%, GLP1R inv ag -27%, DRD3 agonist 11, ClpP mod -1% and DRD3 antagonist 37.
For CCOC(=O)C(NC(C)=O)(Nc1ccc(F)cc1)C(F)(F)F (stereo unspecified) the results were GLP1R cytotox 71%, GLP1R ag -7%, GLP1R inv ag 1%, DRD3 agonist -10, ClpP mod 20µM* and DRD3 antagonist -8.
For COc1ccc(C(CNC(=O)c2ccc(Cl)s2)N2CCOCC2)cc1 (stereo unspecified) the results were GLP1R cytotox 0%, GLP1R ag -4%, GLP1R inv ag 6%, DRD3 agonist -14, ClpP mod 2% and DRD3 antagonist -7.
For CCN1CCN(C(=O)C2CCN(Cc3nc(-c4cccc(Cl)c4)oc3C)CC2)CC1 the results were GLP1R cytotox 3%, GLP1R ag 9%, GLP1R inv ag -22%, DRD3 agonist -14, ClpP mod -3% and DRD3 antagonist -74*.
For OC(COc1ccc2c(c1)OCO2)CN1CCCCC1 (stereo unspecified) the results were GLP1R cytotox -11%, GLP1R ag -3%, GLP1R inv ag 19%, DRD3 agonist -13, ClpP mod 1% and DRD3 antagonist -7.
For Cc1nnc(NCc2ccco2)c2ccccc12 the results were GLP1R cytotox 14%, GLP1R ag 17%, GLP1R inv ag 5%, DRD3 agonist -2, ClpP mod 25µM* and DRD3 antagonist -7.
`CC(=O)Oc1ccc(NC(=O)Cc2ccccc2)c(C(=O)O)c1` gave GLP1R cytotox 5%, GLP1R ag 1%, GLP1R inv ag 27%, DRD3 agonist -6 and DRD3 antagonist inconclusive.
`CCc1ccc(Nc2cc(C(=O)NCCCN(C)c3ccccc3)c3ccccc3n2)cc1` gave GLP1R cytotox 23%, GLP1R inv ag 4%, DRD3 agonist -7 and ClpP mod -2%.
`Cc1[nH]n2c(=O)c3c(nc2c1-c1ccccc1)CCC3` gave GLP1R cytotox -2%, GLP1R ag -12%, GLP1R inv ag -5%, DRD3 agonist -29, ClpP mod 32µM* and DRD3 antagonist inconclusive.
For COC(=O)c1cccc(NC(=O)CSc2nc(=O)cc(N)n2-c2ccccc2)c1 the results were GLP1R cytotox 1%, GLP1R ag 8%, GLP1R inv ag 65%, DRD3 agonist -2, ClpP mod -2% and DRD3 antagonist -51*.
Screening CCN1CC=C2C(C#N)=C(N)C(C#N)(C#N)C(c3cc(Cl)ccc3Cl)C2C1 (stereo unspecified) returned GLP1R cytotox 113%, GLP1R ag -1%, GLP1R inv ag inconclusive, DRD3 agonist -18, ClpP mod 22µM* and DRD3 antagonist -90*.
O=C(N[C@@H](Cc1ccc(O)cc1)C(=O)O)c1ccc(C(F)(F)F)cc1 was read as GLP1R cytotox -3%, GLP1R ag -6%, GLP1R inv ag 23%, DRD3 agonist 44*, ClpP mod 1% and DRD3 antagonist 0.
Screening Cc1cccc(NC(=S)N/C(=N/S(=O)(=O)c2ccccc2)c2ccccc2)c1 returned GLP1R cytotox inconclusive, GLP1R ag -1%, GLP1R inv ag inconclusive, DRD3 agonist -3, ClpP mod 2.2µM*! and DRD3 antagonist -61*!.
For c1ccc(-c2cc3ccccc3nc2N2CCCC2)cc1 the results were GLP1R cytotox 6%, GLP1R ag -1%, GLP1R inv ag 2.5µM*, DRD3 agonist -7, ClpP mod 28µM* and DRD3 antagonist 7.
